Inconclusive results are not listed. Entries that show only a call come without a potency. The source made the active and inactive calls. The call rests on the fitted dose curve; in most records, active means well fitted activation curve with a large enough effect in the repeat runs; inconclusive means weak or mixed curves; inactive means flat fitted curve, though single readings scatter.

Here are results for 40 compounds from PubChem BioAssay (Tox21).
Potency means the concentration at half of the fitted maximal effect.

This assay in a line: A CellTox Green Cytotoxicity Assay to monitor cytotoxicity in HEK293 cells - 16 hour (AID 1224888). Further: nearly all actives have a fitted effect of over 35% in size. To be noted: CellTox Green fluorescence; series mostly up to 76.8 µM. The source says:
National Center for Advancing Translational Sciences [NCATS]
NIH Chemical Genomics Center [NCGC]
U.S. Environmental Protection Agency [EPA]
National Institutes of Environmental Health Sciences [NIEHS]
National Toxicology Program [NTP]
Cell-based models are critical for drug discovery. Determining the natural cytotoxic effects resulting from test compounds is an essential research activity. A CellTox Green Cytotoxicity Assay to monitor cytotoxicity in real time of continues cell culture during 40 hours of the compound treatment was used to screen Tox21 10K library compounds in Hek293 cells. CellTox Green Cytotoxicity Assay is a nonlytic, homogeneous, biofluorescent method to measure cytotoxicity in cell culture after experimental manipulation. The assay system uses a proprietary asymmetric cyanine dye that is excluded from viable cells but preferentially stains the dead cell's DNA. […] Viable cells produce no appreciable increases in fluorescence. Therefore, the fluorescence signal produced by the binding interaction with dead cell DNA is proportional to cytotoxicity.
The mixture of Hek293 cell suspension and reagents were dispensed at 600cells/6 ul/well in 1536-well tissue culture treated black solid bottom plates using a Multidrop dispenser. After the assay plates were incubated at a 37 C/5% CO2 incubator for 5 hours, 23 nL of compounds dissolved in DMSO, positive and negative controls was transferred to the assay plate by a pintool work station. The plates were incubated at 37 C for 40 hours. The fluorescence intensity were measured at 0h, 8h, 16h, 24h, 32h and 40h time points using ViewLux plate reader during compound treatment.
Consider `Nc1cc(C(=O)O)c(O)c(S(=O)(=O)O)c1`, for which the Potency result was “inactive”.

In the case of `C#CCN(C)CCCOc1ccc(Cl)cc1Cl`, the Potency result is “inactive”.

For the compound `CNCCCN1c2ccccc2CCc2ccccc21`, the Potency entry was “inactive”.

In the case of `CCCCC1=NC2(CCCC2)C(=O)N1Cc1ccc(-c2ccccc2-c2nn[nH]n2)cc1`, the Potency entry is “inactive”.

On to `CCOC(=O)NCCOc1ccc(Oc2ccccc2)cc1`, for which the Potency entry is “inactive”.

Turning to `C=CCOC(=O)CCC1CCCCC1`, the Potency entry is “inactive”.

With `CCOC(=O)Cc1cccc2ccccc12`, the Potency result is “inactive”.

Consider `ClCCOCCOCCCl`, for which the Potency entry is “inactive”.

In the case of `NCC(=O)CCC(=O)O`, the Potency entry is “inactive”.

On to `CC(CC=O)c1ccccc1` (stereo not given), for which the Potency result is “inactive”.

`C=C1C(=C/C=C2\CCC[C@]3(C)[C@@H]([C@H](C)/C=C/[C@@H](O)C4CC4)CC[C@@H]23)C[C@@H](O)C[C@@H]1O`: the Potency result was “inactive”.

With `C/C=C(/C(=C/C)c1ccc(OC(C)=O)cc1)c1ccc(OC(C)=O)cc1`, the Potency result is “inactive”.

Consider `Clc1ccc(Cn2c(CN3CCCC3)nc3ccccc32)cc1`, for which the Potency entry is “inactive”.

As for `Cc1cc(C(=O)O)ccc1[N+](=O)[O-]`, the Potency entry was “inactive”.

In the case of `COC(=O)c1ccc(I)cc1S(=O)(=O)NC(=O)Nc1nc(C)nc(OC)n1`, the Potency entry was “inactive”.

As to `C/C(=C(\CCOP(=O)(O)O)SC(=O)c1ccccc1)N(C=O)Cc1cnc(C)nc1N`, the activity change was -2.42% [at 6.97 µM, hits give high values] (inactive).

Regarding `C[Si](C)(CCCN)O[Si](C)(C)CCCN`, the Potency entry was “inactive”.

As to `Brc1c2ccccc2cc2ccccc12`, the Potency result was “inactive”.

`O=C(Nc1ccc(S(=O)(=O)N2CCOCC2)cc1)c1cc(Cl)ccc1NS(=O)(=O)c1ccc(Cl)s1`: the Potency was 23.9 µM (active).

Consider `CCCCCCCCCOS(=O)(=O)O`, for which the Potency entry is “inactive”.

Consider `O=C(NCCO[N+](=O)[O-])c1cccnc1`, for which the Potency entry is “inactive”.

For `O=C1OC(CN2CCOCC2)CN1/N=C/c1ccc([N+](=O)[O-])o1` (stereo not given), the Potency entry was “inactive”.

On to `C=C1[C@H]2CC[C@@H]3[C@H]2C(C)(C)CCC[C@]13C`, for which the Potency entry is “inactive”.

Regarding `O=C(O)C1(C(=O)Nc2ccc(Cl)cc2Cl)CC1`, the Potency result is “inactive”.

Turning to `Cc1ccc(C(C)OC(=O)C2(C)CCC(C(=O)O)C2(C)C)cc1` (stereo not given), the Potency entry is “inactive”.

As for `COc1ccc(S(=O)(=O)N2C(=O)[C@@](c3ccccc3OC)(N3C[C@H](O)C[C@H]3C(=O)N(C)C)c3cc(Cl)ccc32)c(OC)c1`, the Potency result is “inactive”.

As to `O=C(O)c1ccco1`, the Potency entry was “inactive”.

Take `COc1cc2nc(Cl)nc(N)c2cc1OC`: the Potency result is “inactive”.

Take `O=C(O)c1nc(Cl)c(Cl)c(Cl)c1Cl`: the Potency entry is “inactive”.

As to `NC(N)=NCCC[C@H](N)C(=O)O`, the activity change was -19.2% [at 6.97 µM, hits give high values] (inactive).

`O=S(c1cc(Cl)cc(Cl)c1O)c1cc(Cl)cc(Cl)c1O`: the Potency result is “inactive”.

On to `CC1=CC[C@H](C(C)C)C=C1`, for which the Potency entry was “inactive”.

As for `CC(=O)NO`, the Potency result is “inactive”.

On to `O[C@@H](COc1cccc2ncccc12)CN1CCN(C2c3ccccc3[C@@H]3[C@H](c4ccccc42)C3(F)F)CC1` (stereo not given in full), for which the Potency entry was “inactive”.

Regarding `O=C(O)CNCC(=O)O`, the activity change is 2.15% [at 6.97 µM, hits give high values] (inactive).

For `OCCNCc1ccccc1`, the Potency entry is “inactive”.

Consider `O=C(NCC1CN(c2ccc(N3CCOCC3=O)cc2)C(=O)O1)c1ccc(Cl)s1` (stereo not given), for which the Potency entry was “inactive”.

As for `Cc1nn(C)c(Oc2ccccc2)c1/C=N/OCc1ccc(C(=O)OC(C)(C)C)cc1`, the Potency entry was “inactive”.

For the compound `CN1C[C@H]2c3ccccc3Oc3ccc(Cl)cc3[C@@H]2C1`, the Potency result was “inactive”.

For the compound `CC(=O)c1ccc2c(c1)N(CCCN1CCC(CCO)CC1)c1ccccc1S2`, the Potency entry was “inactive”.
